An excerpt weighted towards active compounds, which were near 7.5% of everything screened.
SMN2 splice enh: enhancers of SMN2 splice variant expression | Potency, µM (highest dose often 46.1 µM), for inactives: at the highest dose activity change, positive = activation, usual class: activators | HEK293 SMN2-luciferase splicing reporter, luminescence, 30-36 h | actives 2.8% (n = 210,000); further: % of control where 0% means no effect; nearly all actives have a fitted effect of over 55% in size
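HEK293 cells carry an SMN2 minigene-luciferase reporter in which exon 7 inclusion puts luciferase in frame. Cells were seeded at 2000 cells/well, attached for 10-12 hours, then exposed to compounds for 30-36 hours at 37C before ONE-Glo luminescence.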
ELG1 genotoxic: induces genotoxicity in HEK293T cells with luciferase-tagged ELG1. Potency, µM (highest dose often 46 µM), inactives show top-dose activity change, positive = activation, actives largely listed as activators. actives 1.3% (n = 330,000). HEK293T ELG1-luciferase reporter, luminescence, 16 h; further: % of control where 0% means no effect; nearly all actives have a fitted effect of over 60% in size
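DMSO vehicle served as control against compound-treated ELG1-luciferase HEK293T cells; exposure lasted 16 hr at 37 °C and 5% CO2, followed by ONE-Glo luminescence detection after 30 min.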
FLuc modulator: firefly luciferase modulation, counter-screen for miR-21 project. P08659. purified FLuc, Km substrates, luminescence inhibition. Potency, µM (top dose mostly 57.5 µM), inactives show top-dose activity change, negative = inhibition, hits mostly inhibitors. actives 6.9% (n = 360,000). AID 588342;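 further: plate controls were vehicle for no effect and reference inhibitor for full effect; nearly all actives have a fitted effect of over 55% in size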
Target sequence (P08659 whole entry, looked up): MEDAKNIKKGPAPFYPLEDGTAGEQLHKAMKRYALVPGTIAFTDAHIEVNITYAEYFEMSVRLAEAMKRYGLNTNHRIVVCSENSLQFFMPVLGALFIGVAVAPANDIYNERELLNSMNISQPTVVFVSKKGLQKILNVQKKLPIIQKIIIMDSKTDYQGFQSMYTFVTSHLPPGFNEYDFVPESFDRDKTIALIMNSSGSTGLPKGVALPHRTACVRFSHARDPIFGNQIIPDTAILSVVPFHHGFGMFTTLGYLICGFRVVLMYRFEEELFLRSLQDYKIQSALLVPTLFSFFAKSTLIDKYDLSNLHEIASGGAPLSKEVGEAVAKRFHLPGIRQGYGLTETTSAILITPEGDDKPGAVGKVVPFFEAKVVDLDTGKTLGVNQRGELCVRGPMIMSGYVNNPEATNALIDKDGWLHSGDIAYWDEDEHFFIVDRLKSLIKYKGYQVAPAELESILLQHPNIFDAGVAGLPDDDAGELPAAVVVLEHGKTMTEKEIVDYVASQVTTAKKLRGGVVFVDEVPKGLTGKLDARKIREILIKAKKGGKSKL
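Purified P. pyralis luciferase (10nM final) with 10uM D-luciferin and 10uM ATP (Km levels) in 50mM Tris acetate pH 7.5, 10mM Mg acetate, 0.01% Tween-20, 0.05% BSA; qHTS 6-point titration, ~60 µM downward; luminescence read.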
Rab9 promoter act: Rab9 promoter activation; Huh7 Rab9 promoter-luciferase reporter, luminescence, 24 h; Potency, µM (series often up to 9.22 µM), without a hit: at the highest dose activation, negative = inhibition, hits mostly activators; actives 2.8% (n = 320,000); AID 485297; further: % of control where 0% means no effect; nearly all actives have a fitted effect of over 60% in size
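Huh7 reporter line, Rab9 promoter upstream of luciferase. Compound exposure 24 h at 37 °C in reduced-serum medium with 10% FBS. Read-out: luminescence.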
NPC1 promoter act: activators of NPC1 promoter; actives 2.4% (n = 320,000); Huh7 NPC1 promoter luciferase reporter, 24 h; Potency, µM (titrated, usually from 9.22 µM), for the others: at the top dose activation, actives largely listed as activators; further: % of control where 0% means no effect; nearly all actives have a fitted effect of over 60% in size
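Cells: Huh7 expressing luciferase under the NPC1 promoter, 1500/well. Seeded 2 h, compound added, incubated 24 h at 37 °C. Luciferase reagent, 10 min ambient, then luminescence.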
Luc counter: blocks Kinase-Glo luciferase, a counter-screen artifact. Q27757. Kinase-Glo luciferase, ATP luminescence, 8 min. Potency, µM (top dose mostly 38.3 µM), for inactives: top-dose activity change, negative = inhibition, actives largely listed as inhibitors. actives 0.28% (n = 200,000). AID 1379; further: on the % scale 0 is the no-effect control and ±100 the full control effect; nearly all actives have a fitted effect of over 60% in size
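Substrate mix (final 50 mM imidazole pH 7.2, 50 mM KCl, 7 mM MgCl2, 10 uM ATP, 0.01% Tween 20, 0.05% BSA) plus pin-tool compound, then Kinase-Glo detection mix; 8 min ambient, luminescence read.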
Starred values were filed as active, the others as inactive; ? = inconclusive; · = no result given; [ ] = remark or other dose. The call rests on the fitted dose curve; in most records, active means well fitted curve in the direction sought with a large enough effect; inconclusive means small, poorly fitted or top-dose-only effect, or another doubt; inactive means no such curve, though single readings can be large; an effect the other way counts as inactive or inconclusive. Potency means the concentration at half of the fitted maximal effect.

SMILES	SMN2 splice enh	ELG1 genotoxic	FLuc modulator	Rab9 promoter act	NPC1 promoter act	Luc counter
Cn1nnc(NC(=S)NC(=O)c2cc3ccccc3o2)n1	·	1%	?	10%	3%	·
Cc1cc(C(=O)CN2C(=O)c3cccc(N)c3C2=O)c(C)n1Cc1cccs1	8.9µM*	2.9µM*	1.1µM*	1.1µM*	1.3µM*	-2%
Cc1ccc(NC(=O)C(C)C(=O)Nc2ccc(C)cc2)cc1	-14%	0%	0%	0%	-3%	3%
COc1ccc(CNC(=O)C(=O)Nc2c3c(nn2-c2ccccc2)CSC3)cc1	·	·	-10%	·	·	·
CCn1ccnc1CN(C)C(=O)c1cc(COc2ccccc2SC)on1	·	?	12µM*	2.8µM*	?	·
O=C(Nc1ccccc1C(F)(F)F)c1ccccn1	-1%	8%	?	-5%	-1%	-2%
COCCCNC(=O)CCCn1c(=O)c2cccn2c2cccnc21	·	·	-5%	·	·	·
CCOC(=O)c1c(C)[nH]c(C(=O)N/N=C\c2ccccc2O)c1C	-78%	?	6.7µM*	-6%	-7%	-1%
COC(CNC(=O)C(=O)NCC1CCCN1S(=O)(=O)c1cccs1)OC (stereo unspecified)	·	-4%	6%	0%	4%	·
CCC(C)Sc1c(C(C)C)cnc2c1c(=O)n(C)c(=O)n2C (stereo unspecified)	·	·	-8%	·	·	·
COc1cc(/C=N\NC(=O)c2ccc(-c3ccccc3)cc2)cc(OC)c1O	·	4%	9.5µM*	21%	4%	·
O=C(O)c1cccc(CSc2nnc(-c3ccc(Cl)cc3)o2)c1	·	17%	19µM*	-1%	-1%	·
COC(=O)c1oc2nc(C)cc(C)c2c1N	18%	4%	1%[2.3 µM]	-2%	1%	3%
Cc1ccc(C(=O)COC(=O)CCC(=O)NC2CCCCC2)cc1C	0%	-3%	9.5µM*	2%	1%	-4%
O=C(O)Cn1c(SCc2ccccc2)nc2ccccc21	-3%	7%	?	4%	-1%	1%
COC(=O)c1cccnc1	·	·	·	·	·	-2%[39.9 µM]
Cc1cc2c([nH]c3ccccc32)c2c1OC(C)(C)C=C2	·	?	11µM*	3.2µM*	3.2µM*	·
Cc1ccc2nc(-c3ccc4c(c3)OCCO4)cn2c1	·	?	0.067µM*	-37%	-32%	·
COc1ccccc1C(=O)OCc1cc(=O)n2c(C)csc2n1	·	·	19µM*	·	·	·
C#CCOCCOCCOCCNc1nc(N2CCN(C(=O)C([C@@H](C)O)n3cc([C@@H](N)CCCCN)nn3)CC2)nc(N2CCN(C(=O)C([C@@H](C)O)n3cc([C@@H](N)CCCCN)nn3)CC2)n1 (stereo partly specified)	·	3%	·	·	·	·
O=C(O/N=C1\CCCc2ccccc21)c1ccc(F)cc1	12%	?	0.21µM*	-4%	7%	-16%
COc1ccc(C(CC(=O)c2ccc(O)cc2)S(=O)(=O)c2ccc(C)cc2)cc1 (stereo unspecified)	-15%	?	9.5µM*	2%	?	-7%
O=C(Cc1cccs1)Nc1cccc(-c2nc3ccccc3o2)c1	-6%	1%	-6%	-3%	-1%	0%
Cc1[nH]c2ccccc2c1-c1nc2ccccc2[nH]1	16%	?	27µM*	13%	24%	-2%
Cc1ccc(/C=C(\C#N)C(=O)N2CCCC2)c(C)c1	12%	?	15µM*	-6%	-14%	-2%
SMILES	SMN2 splice enh	ELG1 genotoxic	FLuc modulator	Rab9 promoter act	NPC1 promoter act	Luc counter
O=C(O)CN1C(=O)/C(=C\c2cc(Br)ccc2OCc2ccc(Cl)cc2)SC1=S	·	1%	-7%	1%	-1%	·
Clc1ccsc1-c1csc(-c2cccnc2)n1	13%	?	11µM*	?	16%	-4%
O=C(c1ccc2c3n(nc2c1)-c1ccccc1CO3)N1CCOCC1	·	?	4.8µM*	1µM*	1.6µM*	·
Cc1c(/C=N/O)sc2ccccc12	·	1%	?	-1%	-4%	·
CCCOc1ccc(/C=N/O)cc1	-2%	-2%	?	18%	11%	4%
COc1ccc(-n2c(C)cc(/C=C3/SC(=O)N(CC(=O)N4CCOCC4)C3=O)c2C)cc1	4%	3%	1.7µM*	24%	14%	-3%
CC(=O)c1sc(N/N=C\c2ccc(N(C)C)cc2)nc1C	·	4.6µM*	1.3µM*	2.5µM*	1.3µM*	·
COc1ccccc1-c1cc(-c2ccccc2)nc(=O)[nH]1	·	1%	0%	-2%	1%	·
O=C(NCC1COc2ccccc2O1)c1ccco1 (stereo unspecified)	·	6%	-2%	10%	3%	-1%
Cc1cccc(C)c1NC(=O)COC(=O)[C@@H]1CCCN1C(=O)c1cccs1	·	3%	·	·	·	·
COc1ccc(N2C(=O)c3ccccc3NC2c2ccc(OC)c(CSc3ccccn3)c2)cc1 (stereo unspecified)	?	?	?	25%	?	2%
Cc1c(Cl)cccc1Nc1nc(N)nc(CSCCO)n1	1%	-2%	2%	-2%	2%	3%
CC(C)(C)C(=O)OCc1nc(-c2ccc(Cl)cc2)cs1	·	?	1.2µM*	4.5µM*	3.5µM*	·
O=S(=O)(NCc1ccccc1)c1ccc(NC(=S)NCc2ccco2)cc1	·	-4%	0%	0%	-7%	·
O=C(CCc1nc2ccccc2[nH]1)NCc1ccc2c(c1)OCO2	-5%	1%	-1%	-1%	1%	-1%
COC(=O)c1ccc(NC(=O)c2ccc(C)cc2)o1	4%	2%	19µM*	24%	15%	1%
O=C(Nc1c(C(=O)N2CCN(c3ccccn3)CC2)oc2ccccc12)c1cccc([N+](=O)[O-])c1	·	-5%	5%	-8%	1%	·
CC1=Nc2ccccc2/C1=C/c1c(N)n2c(S(=O)(=O)CC(C)C)nsc2nc1=O	-20%	2%	17µM*	-5%	2%	4%
O=C(Nc1ccc(Cl)cc1)c1ccc(OCC2CCCO2)cc1 (stereo unspecified)	18%	?	5.4µM*	?	?	1%
CCCn1c(/C=C/c2cc[n+](C)cc2)nc2ccccc21	·	-2%	-1%	-2%	-5%	·
CN1CCc2cc(NC(=O)Nc3cccnc3)ccc21	?	·	·	?	9.2µM*	-2%
O=C(Nc1ccc(Br)cn1)c1ccc(Cl)s1	·	3.3µM*	4.3µM*	1µM*	0.89µM*	·
CC(C)(C)c1ccc(NC(=O)CSc2nnc3scc(-c4ccccc4)n23)cc1	-3%	·	-16%	·	·	·
CSc1nnc(-c2cc3c(s2)-c2ccccc2CC3)o1	18µM*	?	4.8µM*	?	12%	1%
